According to the supplement of paper PMC10849652:
The full data set covers some 7,900 targets. This sample favours those with a hit. About 0.6% of all pairs of compound and target were hits. Values without a mark were called inactive.

How the values were obtained:
Test in all cases: log2 fold change, soluble protein after heating vs DMSO (PISA); higher = thermal stabilisation; K562 cells, 10 uM, 30 min; active = over 0.2 and 3.5 SD of the protein, either way, in both replicates (recomputed)
saracatinib = compound: CN1CCN(CCOc2cc(OC3CCOCC3)c3c(Nc4c(Cl)ccc5c4OCO5)ncnc3c2)CC1 [saracatinib]
Procedure, shortened: (§1)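 K562 cells at 2×10^6 cells/mL were exposed to 10 μM compound for 30 min, then aliquots were heated for 3 min across 48°C-58°C, pooled, and extracted in PBS containing 0.5% NP-40 at 4°C. The supernatant after 21,000xg for 90 min was taken as soluble protein and measured by TMTpro 16plex LC-MS/MS with channel sums equalised. Thermal stability is reported relative to control samples, with values from duplicates. Fold changes are given on a log2 scale.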

sotrastaurin = compound: CN1CCN(c2nc(C3=C(c4c[nH]c5ccccc45)C(=O)NC3=O)c3ccccc3n2)CC1 [sotrastaurin]
Procedure, shortened: as §1

alvocidib = compound: CN1CC[C@H](c2c(O)cc(O)c3c(=O)cc(-c4ccccc4Cl)oc23)[C@H](O)C1 [alvocidib]
Procedure, shortened: as §1

Tubastatin A = compound: CN1CCc2c(c3ccccc3n2Cc2ccc(C(=O)NO)cc2)C1 [Tubastatin A]
Procedure, shortened: as §1

[1] = compound: CNC(=O)C1=CC=CC=C1NC2=NC(=NC=C2Cl)NC3=C(C=C(C=C3)N4CCOCC4)OC
Procedure, shortened: as §1

defactinib = compound: CNC(=O)c1ccc(Nc2ncc(C(F)(F)F)c(NCc3nccnc3N(C)S(C)(=O)=O)n2)cc1 [defactinib]
Procedure, shortened: as §1

rucaparib = compound: CNCc1ccc(-c2[nH]c3cc(F)cc4c3c2CCNC4=O)cc1 [rucaparib]
Procedure, shortened: as §1

[2] = compound: CNc1nc(-c2ccc3c(N)n[nH]c3c2)cc(N2C[C@@H](C(=O)NC3CCCCC3)CC[C@H]2C)n1
Procedure, shortened: as §1

encorafenib = compound: COC(=O)N[C@@H](C)CNc1nccc(-c2cn(C(C)C)nc2-c2cc(Cl)cc(NS(C)(=O)=O)c2F)n1 [encorafenib]
Procedure, shortened: as §1

[3] = compound: COC(=O)[C@H](CCSC)NC(=O)C1=C(C=C(C=C1)NC[C@H](CS)N)C2=CC=CC=C2
Procedure, shortened: as §1

Chain of UniProt Q99590 (Q99590 whole entry, looked up): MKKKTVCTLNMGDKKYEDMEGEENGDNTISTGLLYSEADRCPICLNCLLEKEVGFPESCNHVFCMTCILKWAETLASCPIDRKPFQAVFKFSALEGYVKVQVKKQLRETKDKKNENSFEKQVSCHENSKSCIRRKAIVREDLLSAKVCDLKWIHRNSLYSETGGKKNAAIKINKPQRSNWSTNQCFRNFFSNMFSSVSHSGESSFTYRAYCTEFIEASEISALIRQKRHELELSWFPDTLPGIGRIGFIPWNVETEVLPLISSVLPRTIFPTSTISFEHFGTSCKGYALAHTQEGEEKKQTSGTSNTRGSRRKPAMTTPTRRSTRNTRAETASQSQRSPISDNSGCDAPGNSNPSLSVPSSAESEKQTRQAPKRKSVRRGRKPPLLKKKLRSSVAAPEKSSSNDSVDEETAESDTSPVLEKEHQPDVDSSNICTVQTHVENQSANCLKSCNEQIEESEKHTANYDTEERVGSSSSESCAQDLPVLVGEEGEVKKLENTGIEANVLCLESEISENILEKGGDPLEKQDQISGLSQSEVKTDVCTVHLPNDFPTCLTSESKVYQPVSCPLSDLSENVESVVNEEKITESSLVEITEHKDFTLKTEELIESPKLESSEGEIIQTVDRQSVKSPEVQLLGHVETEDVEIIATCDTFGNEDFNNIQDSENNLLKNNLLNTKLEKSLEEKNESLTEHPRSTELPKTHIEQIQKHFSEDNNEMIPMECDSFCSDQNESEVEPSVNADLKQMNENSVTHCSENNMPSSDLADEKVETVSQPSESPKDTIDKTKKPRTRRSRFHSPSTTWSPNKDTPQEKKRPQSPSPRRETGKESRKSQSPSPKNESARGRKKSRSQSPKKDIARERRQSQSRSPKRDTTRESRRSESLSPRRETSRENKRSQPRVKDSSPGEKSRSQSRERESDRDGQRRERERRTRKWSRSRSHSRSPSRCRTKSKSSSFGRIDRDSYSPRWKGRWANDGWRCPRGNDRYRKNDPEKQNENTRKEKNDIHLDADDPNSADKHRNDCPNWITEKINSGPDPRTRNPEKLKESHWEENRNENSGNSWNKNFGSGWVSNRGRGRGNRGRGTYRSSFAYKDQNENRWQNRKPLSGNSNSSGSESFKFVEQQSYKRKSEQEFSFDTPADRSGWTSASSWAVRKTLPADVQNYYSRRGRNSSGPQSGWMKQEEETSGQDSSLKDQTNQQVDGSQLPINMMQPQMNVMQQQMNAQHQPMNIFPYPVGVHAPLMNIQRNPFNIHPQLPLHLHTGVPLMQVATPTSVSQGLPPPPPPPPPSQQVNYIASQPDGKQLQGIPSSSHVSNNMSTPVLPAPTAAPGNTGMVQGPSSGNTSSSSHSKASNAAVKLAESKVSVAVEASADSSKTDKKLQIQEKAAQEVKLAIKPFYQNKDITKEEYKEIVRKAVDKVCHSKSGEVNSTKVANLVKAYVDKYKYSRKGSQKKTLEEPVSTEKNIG
Chain of UniProt Q9H2M9 (Q9H2M9 whole entry, looked up): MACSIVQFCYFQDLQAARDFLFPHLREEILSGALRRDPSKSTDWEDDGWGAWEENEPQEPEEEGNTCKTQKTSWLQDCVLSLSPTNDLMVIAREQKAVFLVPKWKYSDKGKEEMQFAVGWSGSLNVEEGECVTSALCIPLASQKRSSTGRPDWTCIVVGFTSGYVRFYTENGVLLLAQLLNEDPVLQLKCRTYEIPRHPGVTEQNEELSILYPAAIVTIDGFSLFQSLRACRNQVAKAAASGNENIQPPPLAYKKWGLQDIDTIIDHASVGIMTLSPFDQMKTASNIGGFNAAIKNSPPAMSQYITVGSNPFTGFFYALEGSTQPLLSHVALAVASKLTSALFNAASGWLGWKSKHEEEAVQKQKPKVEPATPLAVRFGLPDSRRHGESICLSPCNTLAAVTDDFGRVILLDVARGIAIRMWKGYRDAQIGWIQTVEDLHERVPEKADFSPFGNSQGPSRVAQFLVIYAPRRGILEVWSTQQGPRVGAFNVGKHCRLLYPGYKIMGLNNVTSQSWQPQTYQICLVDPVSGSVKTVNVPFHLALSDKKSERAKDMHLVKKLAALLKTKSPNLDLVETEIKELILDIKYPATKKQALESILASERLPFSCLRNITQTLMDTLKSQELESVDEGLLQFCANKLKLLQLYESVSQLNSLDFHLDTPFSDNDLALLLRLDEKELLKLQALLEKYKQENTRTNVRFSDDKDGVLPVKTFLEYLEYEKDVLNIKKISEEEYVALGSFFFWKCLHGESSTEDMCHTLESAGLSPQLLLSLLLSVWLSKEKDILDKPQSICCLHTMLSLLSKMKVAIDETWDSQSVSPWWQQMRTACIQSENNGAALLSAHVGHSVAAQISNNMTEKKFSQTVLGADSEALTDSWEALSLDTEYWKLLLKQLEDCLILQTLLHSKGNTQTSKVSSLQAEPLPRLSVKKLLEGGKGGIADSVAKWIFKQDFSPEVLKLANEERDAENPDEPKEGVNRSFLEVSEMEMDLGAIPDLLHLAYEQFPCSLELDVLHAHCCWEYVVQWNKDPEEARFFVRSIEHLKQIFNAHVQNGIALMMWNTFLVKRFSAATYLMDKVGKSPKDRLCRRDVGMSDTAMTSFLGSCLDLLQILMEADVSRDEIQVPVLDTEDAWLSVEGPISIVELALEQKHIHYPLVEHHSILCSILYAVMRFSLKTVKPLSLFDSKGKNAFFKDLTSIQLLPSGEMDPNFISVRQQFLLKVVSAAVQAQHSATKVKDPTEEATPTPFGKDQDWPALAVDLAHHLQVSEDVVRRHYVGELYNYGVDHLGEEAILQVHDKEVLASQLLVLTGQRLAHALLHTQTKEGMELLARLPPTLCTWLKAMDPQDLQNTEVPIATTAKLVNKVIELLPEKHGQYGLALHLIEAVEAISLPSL
Chain of UniProt Q9NX18 (Q9NX18 whole entry, looked up): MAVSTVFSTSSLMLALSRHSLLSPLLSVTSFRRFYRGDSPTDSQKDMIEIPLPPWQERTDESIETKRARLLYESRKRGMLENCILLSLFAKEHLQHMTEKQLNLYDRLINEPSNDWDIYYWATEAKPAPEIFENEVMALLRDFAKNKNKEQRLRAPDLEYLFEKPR
Chain of UniProt Q96T23 (Q96T23 whole entry, looked up): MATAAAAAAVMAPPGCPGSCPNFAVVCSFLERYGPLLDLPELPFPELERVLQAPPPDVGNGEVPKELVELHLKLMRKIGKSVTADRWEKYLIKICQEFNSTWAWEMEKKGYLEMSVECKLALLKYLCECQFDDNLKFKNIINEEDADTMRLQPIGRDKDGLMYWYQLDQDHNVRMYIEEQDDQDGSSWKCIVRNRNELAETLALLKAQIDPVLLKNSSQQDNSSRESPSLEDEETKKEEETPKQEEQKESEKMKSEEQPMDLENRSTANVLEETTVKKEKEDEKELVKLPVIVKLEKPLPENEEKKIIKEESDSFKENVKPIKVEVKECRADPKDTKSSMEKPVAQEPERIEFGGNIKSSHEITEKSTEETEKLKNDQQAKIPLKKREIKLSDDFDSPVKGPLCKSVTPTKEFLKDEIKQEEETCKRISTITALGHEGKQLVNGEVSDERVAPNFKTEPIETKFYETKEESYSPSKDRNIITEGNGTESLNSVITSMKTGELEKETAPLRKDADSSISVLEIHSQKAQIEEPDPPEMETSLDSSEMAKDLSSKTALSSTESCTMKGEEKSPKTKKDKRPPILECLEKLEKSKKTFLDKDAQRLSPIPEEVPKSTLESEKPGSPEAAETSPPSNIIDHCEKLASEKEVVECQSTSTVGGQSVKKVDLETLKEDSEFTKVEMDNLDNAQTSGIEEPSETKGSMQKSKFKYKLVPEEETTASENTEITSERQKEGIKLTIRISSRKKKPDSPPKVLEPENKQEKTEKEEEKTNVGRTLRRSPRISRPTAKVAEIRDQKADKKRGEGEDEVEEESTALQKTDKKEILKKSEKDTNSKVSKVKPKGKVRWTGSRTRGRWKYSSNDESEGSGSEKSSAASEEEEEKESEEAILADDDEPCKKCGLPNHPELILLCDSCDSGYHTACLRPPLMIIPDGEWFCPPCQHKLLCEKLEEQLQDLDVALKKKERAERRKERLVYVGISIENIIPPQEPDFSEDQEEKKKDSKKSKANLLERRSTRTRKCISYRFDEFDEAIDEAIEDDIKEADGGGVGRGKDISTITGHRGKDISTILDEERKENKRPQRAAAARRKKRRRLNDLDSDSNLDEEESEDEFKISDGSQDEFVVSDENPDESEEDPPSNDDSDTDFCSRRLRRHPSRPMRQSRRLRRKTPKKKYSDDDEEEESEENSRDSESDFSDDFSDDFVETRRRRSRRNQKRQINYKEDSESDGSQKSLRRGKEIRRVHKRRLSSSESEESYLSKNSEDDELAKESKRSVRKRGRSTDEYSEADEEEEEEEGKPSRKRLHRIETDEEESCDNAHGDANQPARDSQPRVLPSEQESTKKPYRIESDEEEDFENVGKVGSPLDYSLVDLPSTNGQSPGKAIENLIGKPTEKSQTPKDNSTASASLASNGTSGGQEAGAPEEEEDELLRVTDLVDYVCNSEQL
Chain of UniProt P51148 (P51148 whole entry, looked up): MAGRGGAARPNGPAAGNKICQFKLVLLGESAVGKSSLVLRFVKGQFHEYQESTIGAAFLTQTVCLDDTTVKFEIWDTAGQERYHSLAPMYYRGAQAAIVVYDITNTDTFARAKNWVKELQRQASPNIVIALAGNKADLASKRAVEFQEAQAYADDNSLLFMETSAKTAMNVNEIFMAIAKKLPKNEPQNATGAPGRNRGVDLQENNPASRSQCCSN
Chain of UniProt Q99496 (Q99496 whole entry, looked up): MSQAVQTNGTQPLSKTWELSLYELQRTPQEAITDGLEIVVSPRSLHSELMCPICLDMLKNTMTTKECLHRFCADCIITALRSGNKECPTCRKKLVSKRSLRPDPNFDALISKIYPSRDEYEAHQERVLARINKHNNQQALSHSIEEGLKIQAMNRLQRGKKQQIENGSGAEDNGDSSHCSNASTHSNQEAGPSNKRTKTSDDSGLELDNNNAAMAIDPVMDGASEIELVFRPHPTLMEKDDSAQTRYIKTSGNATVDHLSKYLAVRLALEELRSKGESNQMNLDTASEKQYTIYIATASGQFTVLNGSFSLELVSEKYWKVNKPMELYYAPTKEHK

Row | Target | log2 fold change (saracatinib) | log2 fold change (sotrastaurin) | log2 fold change (alvocidib) | log2 fold change (Tubastatin A) | log2 fold change [1] | log2 fold change (defactinib) | log2 fold change (rucaparib) | log2 fold change [2] | log2 fold change (encorafenib) | log2 fold change [3]
1 | RIPK1 (UniProt Q13546) | -0.197 | -0.208 | -0.047 | 0.017 | 0.191 | 0.028 | 0.161 | 0.212 | 0.073 | -0.097
2 | SDHAF2 (UniProt Q9NX18) | 0.08 | -0.035 | -0.026 | 0.037 | 0.016 | -0.002 | 0.115 | -0.078 | -0.003 | 0.01
3 | RAP1GDS1 isoform 5 (UniProt P52306) | 0.004 | -0.077 | -0.069 | -0.01 | 0.006 | -0.017 | -0.006 | -0.024 | 0.176 | 0.139
4 | SIK3 (UniProt H0Y4E8) | 0.027 | 0.157 | -0.007 | 0.064 | -0.009 | -0.072 | 0.023 | -0.114 | 0.056 | 0.01
5 | SEC31A (UniProt O94979) | -0.086 | -0.084 | -0.006 | 0.019 | 0.043 | -0.036 | 0.002 | -0.015 | 0.062 | -0.03
6 | RPTOR (UniProt Q8N122) | -0.005 | -0.01 | 0.123 | 0.027 | -0.044 | -0.074 | -0.068 | 0.033 | 0.047 | -0.039
7 | SFXN5 (UniProt Q8TD22) | 0.106 | -0.014 | -0.098 | -0.053 | 0.019 | 0.017 | -0.043 | -0.038 | -0.053 | 0.045
8 | RABGAP1L isoform 3 (UniProt Q5R372) | 0.063 | -0.042 | -0.001 | -0.059 | 0.018 | -0.055 | -0.05 | -0.005 | 0.078 | 0.035
9 | RAB5IF isoform 5 (UniProt Q9BUV8) | 0.114 | -0.018 | -0.115 | -0.139 | -0.08 | -0.01 | -0.014 | -0.018 | 0.08 | 0.031
10 | RRP12 (UniProt Q5JTH9) | -0.024 | -0.118 | 0.233 | 0.125 | -0.057 | -0.006 | 0.183 | -0.005 | 0.138 | 0.076
11 | RAPGEF4 (UniProt Q8WZA2) | 0.045 | -0.033 | 0.04 | 0.333 | -0.114 | -0.057 | -0.063 | 0.083 | 0.059 | -0.123
12 | RPS6KA1 isoform 2 (UniProt Q15418) | 0.02 | -0.067 | -0.012 | 0.005 | -0.088 | -0.258 | -0.108 | -0.101 | -0.018 | -0.015
13 | RPS3A (UniProt P61247) | -0.034 | 0.015 | 0.171 | 0.075 | 0.105 | 0.192 | 0.101 | 0.069 | 0.047 | -0.018
14 | RBM12 (UniProt Q9NTZ6) | -0.04 | -0.12 | -0.191 | 0.074 | 0.008 | -0.27 | -0.109 | -0.02 | 0.061 | -0.052
15 | RRAGC (UniProt Q9HB90) | 0.023 | 0.006 | -0.013 | -0.025 | -0.014 | -0.005 | -0.058 | -0.063 | 0.036 | -0.005
16 | RRP36 (UniProt Q96EU6) | -0.021 | -0.067 | 0.211 | 0.17 | 0.073 | 0.351 | 0.057 | 0.007 | 0.092 | 0.05
17 | RPS9 (UniProt P46781) | -0.044 | -0.015 | 0.237 | 0.119 | 0.083 | 0.226 | 0.108 | 0.095 | 0.118 | -0.027
18 | SEC24A (UniProt O95486) | 0.002 | -0.055 | -0.071 | 0.03 | 0.032 | -0.013 | 0.002 | -0.033 | 0.091 | -0.009
19 | RAB3GAP2 (UniProt Q9H2M9) | -0.111 | -0.195 | -0.013 | 0.058 | 0.017 | -0.064 | 0.205 | 0.039 | 0.189 | -0.089
20 | RBM4 (UniProt Q9BWF3) | 0.024 | -0.1 | -0.037 | 0.017 | -0.052 | -0.055 | 0.157 | -0.036 | 0.063 | 0.025
21 | RSF1 (UniProt Q96T23) | 0 | -0.209 | -0.188 | 0.181 | 0.035 | -0.407 (active) | 0.026 | 0.048 | 0.029 | -0.086
22 | RNF2 (UniProt Q99496) | 0.025 | -0.105 | -0.149 | 0.111 | 0.091 | -0.029 | -0.054 | -0.059 | 0.003 | 0.1
23 | RNASEH2A (UniProt O75792) | -0.071 | 0.029 | -0.107 | 0.033 | 0.029 | 0.117 | 0.018 | 0.033 | -0.003 | 0.096
24 | REL (UniProt Q04864) | -0.028 | -0.049 | -0.059 | 0.008 | 0.052 | -0.12 | 0.089 | -0.013 | -0.046 | -0.016
25 | SCAF11 (UniProt Q99590) | 0.075 | 0.227 | 1.25 (active) | -0.052 | -0.077 | 0.579 (active) | 0.35 | -0.052 | 0.042 | 0.188
26 | RRAGB (UniProt Q5VZM2) | 0.076 | 0.028 | -0.029 | -0.03 | -0.01 | -0.075 | -0.009 | -0.009 | 0.06 | 0.084
27 | RAB5C isoform 2 (UniProt P51148) | 0.08 | -0.011 | 0.011 | 0.013 | -0.013 | -0.011 | -0.02 | 0.003 | -0.039 | 0.017
28 | SASH1 (UniProt O94885) | -0.081 | -0.043 | -0.035 | 0.04 | -0.019 | -0.064 | 0.03 | -0.015 | 0.013 | -0.022
29 | RPS27A (UniProt P62979) | 0.029 | 0.107 | 0.136 | -0.013 | 0.05 | 0.227 | 0.105 | 0.043 | -0.007 | 0.156
